In PubChem BioAssay AID1159580 (chemical genetic matrix, 2015):
Values joined by “and” are separate entries in the source; they are usually repeats but may differ in a detail not shown here. Identical values can stand only once. Among all 5,500 compounds or so, about 2,000 (36%) were called active. Another 18% or so got no clear call; they are omitted. Cut-off read from the data, not from the text of the source: active = normalized growth mostly below about 0.91 (no sharp cut-off); inconclusive = no clear call, values can overlap the other calls; inactive = mostly above about 0.92. This is one part of the list.

Assay: chemical genetic growth profiling, strain panel (AID 1159580);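 note: tested at 20 µM; growth read once vehicle control cultures reached saturation at 30 °C; 1 = growth at the plate median or of vehicle wells; lower values mean less growth of the strain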
Conditions: S. cerevisiae deletion strains, growth OD

Measured: normalized growth

Nc1nc2c(c(=O)[nH]1)N(C=O)C(CNc1ccc(C(=O)N[C@@H](CCC(=O)O)C(=O)O)cc1)CN2 (stereo not given in full)
inactive: locus YAL021C, strain ccr4, active compounds read low 0.973 | locus YAL026C, strain drs2, active compounds read low 1 | locus YAL030W, strain snc1, active compounds read low 0.969 | locus YBL061C, strain skt5, active compounds read low 0.975 | locus YBR009C, strain hhf1, active compounds read low 1.02 | locus YBR021W, strain FUR4, active compounds read low 0.988 | locus YBR023C, strain chs3, active compounds read low 0.971 | locus YBR171W, strain sec66, active compounds read low 0.94 | locus YBR229C, strain ROT2, active compounds read low 0.991 | locus YBR231C, strain swc5, active compounds read low 0.943 | locus YBR279W, strain paf1, active compounds read low 0.991 | locus YCL011C, strain gbp2, active compounds read low 0.99 | locus YCL016C, strain dcc1, active compounds read low 1.02 | locus YCL029C, strain bik1, active compounds read low 0.985 | locus YCL061C, strain MRC1, active compounds read low 0.964 | locus YCL069W, strain vba3, active compounds read low 0.971 | locus YCR088W, strain abp1, active compounds read low 0.971 | locus YDL005C, strain med2, active compounds read low 0.963 | locus YDL035C, strain GPR1, active compounds read low 1.01 | locus YDL040C, strain nat1, active compounds read low 0.974 | locus YDL074C, strain BRE1, active compounds read low 0.999 | locus YDL101C, strain DUN1, active compounds read low 0.987 | locus YDL185W, strain tfp1, active compounds read low 0.986 | locus YDL192W, strain arf1, active compounds read low 0.981 | locus YDR001C, strain nth1, active compounds read low 0.956 | locus YDR069C, strain doa4, active compounds read low 0.94 | locus YDR101C, strain arx1, active compounds read low 1 | locus YDR137W, strain rgp1, active compounds read low 0.947 | locus YDR159W, strain sac3, active compounds read low 1.01 | locus YDR162C, strain NBP2, active compounds read low 1 | locus YDR195W, strain ref2 0.906 | locus YDR297W, strain sur2, active compounds read low 0.972 | locus YDR318W, strain mcm21, active compounds read low 0.985 | locus YDR334W, strain swr1, active compounds read low 0.934 | locus YDR335W, strain msn5, active compounds read low 0.964 | locus YDR388W, active compounds read low 0.985 | locus YDR392W, strain spt3, active compounds read low 1.1 | locus YDR502C, strain sam2, active compounds read low 0.985 | locus YEL003W, strain gim4, active compounds read low 0.971 | locus YEL037C, strain rad23, active compounds read low 0.978 | locus YEL061C, strain CIN8 (second series), active compounds read low 0.953 | locus YEL061C, strain CIN8, active compounds read low 0.996 | locus YER015W, strain faa2, active compounds read low 1.01 | locus YER016W, strain bim1, active compounds read low 0.99 | locus YER110C, active compounds read low 0.978 | locus YER111C, strain swi4, active compounds read low 0.968 | locus YER155C, strain BEM2 (second series), active compounds read low 0.954 | locus YER155C, strain BEM2, active compounds read low 0.981 | locus YER167W, strain BCK2, active compounds read low 0.993 | locus YFR010W, strain ubp6, active compounds read low 0.931 | locus YGL078C, strain dbp3, active compounds read low 0.967 | locus YGL086W, strain mad1, active compounds read low 1 | locus YGL167C, strain pmr1, active compounds read low 0.957 | locus YGL173C, strain kem1, active compounds read low 0.966 | locus YGL227W, strain vid30, active compounds read low 0.964 | locus YGL240W, strain doc1, active compounds read low 0.94 | locus YGL248W, strain PDE1, active compounds read low 0.982 | locus YGL253W, strain hxk2, active compounds read low 0.986 | locus YGR135W, strain pre9, active compounds read low 0.945 | locus YGR252W, strain gcn5, active compounds read low 0.948 | locus YHR013C, strain ard1, active compounds read low 0.972 | locus YHR027C, strain rpn1, active compounds read low 0.972 | locus YHR030C, strain SLT2, active compounds read low 0.993 and 0.985 | locus YHR079C, strain IRE1 (second series), active compounds read low 0.989 | locus YHR079C, strain IRE1, active compounds read low 1 | locus YHR094C, strain hxt1, active compounds read low 0.984 | locus YHR129C, strain ARP1, active compounds read low 0.99 | locus YHR142W, strain chs7, active compounds read low 0.957 | locus YHR200W, strain rpn10, active compounds read low 0.986 | locus YIL066C, strain RNR3, active compounds read low 0.989 | locus YIL073C, strain SPO22, active compounds read low 1.01 | locus YIL125W, strain kgd1, active compounds read low 0.989 | locus YIR030C, strain dcg1, active compounds read low 0.979 | locus YJL092W, strain hpr5, active compounds read low 0.963 | locus YJL095W, strain BCK1 (second series), active compounds read low 0.967 | locus YJL095W, strain BCK1, active compounds read low 0.975 and 1.02 | locus YJL115W, strain asf1, active compounds read low 0.949 | locus YJL129C, strain trk1, active compounds read low 0.954 | locus YJL134W, strain LCB3, active compounds read low 0.991 | locus YJL154C, strain vps35, active compounds read low 0.959 | locus YJL164C, strain tpk1, active compounds read low 1.02 | locus YJL166W, strain qcr8, active compounds read low 0.932 | locus YJL168C, strain set2, active compounds read low 0.981 | locus YJL187C, strain SWE1 (second series), active compounds read low 0.985 | locus YJL187C, strain SWE1, active compounds read low 0.977 | locus YJR043C, strain POL32, active compounds read low 1.01 | locus YJR066W, strain TOR1, active compounds read low 0.969 | locus YJR075W, strain HOC1, active compounds read low 0.993 | locus YKL009W, strain mrt4, active compounds read low 0.996 | locus YKL068W, active compounds read low 0.991 | locus YKL085W, strain MDH1 (second series), active compounds read low 0.979 | locus YKL085W, strain MDH1, active compounds read low 0.979 | locus YKL160W, strain elf1, active compounds read low 0.972 | locus YKL190W, strain CNB1, active compounds read low 1 | locus YKR001C, strain vps1, active compounds read low 0.997 | locus YKR026C, strain gcn3, active compounds read low 0.961 | locus YKR091W, strain srl3, active compounds read low 0.984 | locus YLL001W, strain dnm1, active compounds read low 0.926 | locus YLL026W, active compounds read low 0.948 | locus YLL041C, strain sdh2, active compounds read low 0.976 | locus YLR027C, strain aat2, active compounds read low 0.958 | locus YLR039C, strain RIC1, active compounds read low 0.958 | locus YLR058C, strain SHM2, active compounds read low 0.983 | locus YLR102C, strain apc9, active compounds read low 0.989 | locus YLR113W, strain HOG1, active compounds read low 1.02 | locus YLR221C, strain rsa3, active compounds read low 1.01 | locus YLR258W, strain gsy2, active compounds read low 1.01 | locus YLR262C, strain YPT6 (second series), active compounds read low 0.941 | locus YLR262C, strain YPT6, active compounds read low 1.02 | locus YLR268W, strain sec22, active compounds read low 0.984 | locus YLR320W, strain mms22, active compounds read low 1.01 | locus YLR330W, strain CHS5, active compounds read low 0.988 | locus YLR342W, strain FKS1 (second series), active compounds read low 1 | locus YLR342W, strain FKS1, active compounds read low 0.955 | locus YLR357W, strain rsc2, active compounds read low 0.928 | locus YLR370C, strain arc18, active compounds read low 0.959 | locus YLR371W, strain rom2, active compounds read low 0.975 | locus YLR384C, strain iki3, active compounds read low 0.958 | locus YLR418C, strain cdc73, active compounds read low 0.938 | locus YML016C, strain PPZ1, active compounds read low 0.992 | locus YML032C, strain rad52, active compounds read low 0.999 | locus YML120C, strain ndi1, active compounds read low 0.956 | locus YML124C, strain tub3, active compounds read low 0.991 | locus YMR058W, strain fet3, active compounds read low 0.954 | locus YMR078C, strain ctf18, active compounds read low 0.981 | locus YMR125W, strain sto1, active compounds read low 0.965 | locus YMR129W, active compounds read low 0.971 | locus YMR205C, strain PFK2, active compounds read low 0.978 | locus YMR223W, strain ubp8, active compounds read low 0.959 | locus YMR231W, strain pep5, active compounds read low 0.964 | locus YMR307W, strain GAS1, active compounds read low 0.961 | locus YNL067W, strain RPL9B, active compounds read low 0.999 | locus YNL071W, strain lat1, active compounds read low 0.984 | locus YNL128W, strain TEP1, active compounds read low 0.979 | locus YNL183C, strain NPR1, active compounds read low 0.97 | locus YNL209W, strain ssb2, active compounds read low 0.986 | locus YNL233W, strain BNI4, active compounds read low 0.986 | locus YNL248C, strain rpa49, active compounds read low 0.978 | locus YNL250W, strain rad50, active compounds read low 0.977 | locus YNL271C, strain bni1, active compounds read low 0.967 | locus YNL298W, strain CLA4, active compounds read low 0.985 | locus YNL307C, strain MCK1, active compounds read low 0.99 | locus YNL322C, strain KRE1 (second series), active compounds read low 0.965 | locus YNL322C, strain KRE1, active compounds read low 0.995 | locus YNR049C, strain mso1, active compounds read low 0.971 | locus YNR052C, strain pop2, active compounds read low 0.984 | locus YOL006C, strain TOP1, active compounds read low 0.964 | locus YOL012C, strain htz1 0.703 | locus YOL147C, strain pex11, active compounds read low 0.978 | locus YOR001W, strain rrp6, active compounds read low 0.943 | locus YOR061W, strain CKA2, active compounds read low 0.992 | locus YOR069W, strain VPS5, active compounds read low 0.989 | locus YOR070C, strain gyp1, active compounds read low 0.991 | locus YOR080W, strain dia2, active compounds read low 0.966 | locus YOR083W, strain WHI5, active compounds read low 0.961 | locus YOR106W, strain vam3, active compounds read low 0.943 | locus YOR136W, strain idh2, active compounds read low 0.99 | locus YOR144C, strain elg1, active compounds read low 0.992 | locus YOR184W, strain ser1, active compounds read low 0.978 | locus YOR231W, strain MKK1, active compounds read low 1.02 | locus YOR265W, strain rbl2, active compounds read low 0.965 | locus YOR270C, strain vph1, active compounds read low 0.957 | locus YOR290C, strain snf2, active compounds read low 1.01 | locus YOR316C, strain cot1, active compounds read low 0.987 | locus YPL051W, strain arl3, active compounds read low 0.985 | locus YPL055C, strain LGE1, active compounds read low 0.981 | locus YPL078C, strain atp4, active compounds read low 0.904 | locus YPL106C, strain sse1, active compounds read low 0.947 | locus YPL240C, strain hsp82, active compounds read low 0.968 | locus YPL256C, strain CLN2, active compounds read low 0.993 | locus YPR119W, strain clb2, active compounds read low 0.986 | locus YPR141C, strain kar3, active compounds read low 0.977 | locus YPR163C, strain tif3, active compounds read low 0.976 | locus YPR167C, strain met16, active compounds read low 0.986 | strain wtn01, active compounds read low 0.981
